Laboratory results reported in the supplement of paper PMC11732987, “Enantioselective OTUD7B fragment discovery through chemoproteomics screening and high-throughput optimisation” (Communications Chemistry, 2025).

Columns and labels:
Assay in all cases: log2 ratio of Biotin-Ahx-Ub-VS probe labelling (fragment/DMSO); higher = less target engagement (more negative = stronger competition), active = hit call of the paper (q ≤ 0.05, log2 ratio ≤ -1)
Settings in all cases: compound concentration: 200 uM; treatment time: 3 h
USP42 = biological target: T1, USP42 (UniProt Q9H9J4)
T1 sequence (whole entry): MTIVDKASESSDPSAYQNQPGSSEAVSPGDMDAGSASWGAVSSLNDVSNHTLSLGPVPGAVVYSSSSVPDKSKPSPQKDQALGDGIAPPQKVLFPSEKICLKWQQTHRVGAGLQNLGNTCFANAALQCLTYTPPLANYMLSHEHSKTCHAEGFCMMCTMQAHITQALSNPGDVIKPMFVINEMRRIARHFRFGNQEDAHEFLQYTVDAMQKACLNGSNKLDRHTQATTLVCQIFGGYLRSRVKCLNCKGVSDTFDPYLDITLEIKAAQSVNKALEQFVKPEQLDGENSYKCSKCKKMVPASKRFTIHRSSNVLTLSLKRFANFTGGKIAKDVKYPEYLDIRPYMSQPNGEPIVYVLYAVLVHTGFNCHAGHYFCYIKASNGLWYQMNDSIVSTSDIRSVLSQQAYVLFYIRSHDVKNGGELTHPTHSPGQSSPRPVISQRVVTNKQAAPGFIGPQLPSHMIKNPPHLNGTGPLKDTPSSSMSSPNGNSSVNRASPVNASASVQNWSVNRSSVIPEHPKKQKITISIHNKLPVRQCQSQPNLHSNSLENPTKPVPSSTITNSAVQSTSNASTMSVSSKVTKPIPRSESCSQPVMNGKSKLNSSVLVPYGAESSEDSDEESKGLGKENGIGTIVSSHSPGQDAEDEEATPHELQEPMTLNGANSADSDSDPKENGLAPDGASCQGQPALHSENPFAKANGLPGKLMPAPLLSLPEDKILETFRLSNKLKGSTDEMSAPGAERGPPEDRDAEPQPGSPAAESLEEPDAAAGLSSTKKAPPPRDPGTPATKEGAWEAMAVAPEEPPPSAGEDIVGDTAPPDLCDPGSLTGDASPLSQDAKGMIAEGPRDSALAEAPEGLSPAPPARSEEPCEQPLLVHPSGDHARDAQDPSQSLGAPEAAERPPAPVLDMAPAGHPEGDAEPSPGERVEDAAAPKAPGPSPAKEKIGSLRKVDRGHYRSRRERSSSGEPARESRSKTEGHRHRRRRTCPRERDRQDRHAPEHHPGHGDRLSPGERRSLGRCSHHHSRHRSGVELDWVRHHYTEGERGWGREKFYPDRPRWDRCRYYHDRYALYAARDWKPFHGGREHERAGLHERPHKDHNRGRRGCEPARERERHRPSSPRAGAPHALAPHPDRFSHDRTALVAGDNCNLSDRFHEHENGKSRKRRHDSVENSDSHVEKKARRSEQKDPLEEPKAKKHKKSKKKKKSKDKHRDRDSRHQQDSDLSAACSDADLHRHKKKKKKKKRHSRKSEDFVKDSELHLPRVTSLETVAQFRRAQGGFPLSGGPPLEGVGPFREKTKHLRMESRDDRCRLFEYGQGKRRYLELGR
Procedure, shortened: (§1)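 HEK293T lysate in Tris/CHAPS/IGEPAL buffer with protease inhibitors (495 µg per sample) was given fragment at 200 µM or vehicle for 3 h, in triplicate. It then received Biotin-Ahx-Ub-VS at 0.5 µM final for 1 h. Labelled DUBs were NeutrAvidin-enriched, digested with LysC and trypsin, and run by diaPASEF LC-MS/MS. Values are average log2 fragment/vehicle ratios by unpaired t-test on global-median-normalised Spectronaut quantities of proteins with ≥2 unique peptides.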

USP46 = USP46 (UniProt P62068)
Procedure, shortened: as §1

USP47 = biological target: T2, USP47 (UniProt Q96K76)
T2 sequence (whole entry): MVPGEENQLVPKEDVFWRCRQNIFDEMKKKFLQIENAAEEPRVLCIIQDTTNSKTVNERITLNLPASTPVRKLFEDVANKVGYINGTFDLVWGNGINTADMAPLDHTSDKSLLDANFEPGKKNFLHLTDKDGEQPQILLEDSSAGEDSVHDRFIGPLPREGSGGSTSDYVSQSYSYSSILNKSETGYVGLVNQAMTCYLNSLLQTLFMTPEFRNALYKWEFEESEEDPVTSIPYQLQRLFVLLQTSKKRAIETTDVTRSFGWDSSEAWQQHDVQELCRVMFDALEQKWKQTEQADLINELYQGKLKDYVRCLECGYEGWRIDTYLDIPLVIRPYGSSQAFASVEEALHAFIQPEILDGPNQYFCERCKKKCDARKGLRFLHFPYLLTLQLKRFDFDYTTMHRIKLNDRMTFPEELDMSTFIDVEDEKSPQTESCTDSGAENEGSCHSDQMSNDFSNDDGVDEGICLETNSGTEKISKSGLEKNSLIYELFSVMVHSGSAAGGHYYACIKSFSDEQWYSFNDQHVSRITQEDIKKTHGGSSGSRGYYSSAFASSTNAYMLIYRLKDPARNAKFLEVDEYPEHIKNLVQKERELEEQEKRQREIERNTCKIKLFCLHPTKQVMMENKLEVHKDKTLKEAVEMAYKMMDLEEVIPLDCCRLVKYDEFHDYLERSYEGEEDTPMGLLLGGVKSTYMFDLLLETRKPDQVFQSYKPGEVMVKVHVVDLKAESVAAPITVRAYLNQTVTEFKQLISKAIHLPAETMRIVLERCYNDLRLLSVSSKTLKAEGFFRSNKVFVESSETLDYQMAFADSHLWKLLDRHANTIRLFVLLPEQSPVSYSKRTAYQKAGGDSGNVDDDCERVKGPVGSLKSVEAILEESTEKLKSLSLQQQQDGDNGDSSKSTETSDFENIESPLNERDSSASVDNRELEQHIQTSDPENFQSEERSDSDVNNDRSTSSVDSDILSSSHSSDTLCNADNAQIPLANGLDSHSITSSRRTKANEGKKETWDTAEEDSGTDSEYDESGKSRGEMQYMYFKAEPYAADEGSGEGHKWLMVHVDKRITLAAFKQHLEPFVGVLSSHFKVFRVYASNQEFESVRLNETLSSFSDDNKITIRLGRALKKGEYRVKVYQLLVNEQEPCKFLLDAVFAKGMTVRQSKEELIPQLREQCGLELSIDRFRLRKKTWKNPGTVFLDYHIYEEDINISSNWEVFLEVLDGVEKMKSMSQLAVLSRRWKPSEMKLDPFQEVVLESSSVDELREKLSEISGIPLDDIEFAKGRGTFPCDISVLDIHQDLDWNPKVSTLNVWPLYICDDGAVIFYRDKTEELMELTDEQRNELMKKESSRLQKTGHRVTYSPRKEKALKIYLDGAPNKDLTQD
Procedure, shortened: as §1

USP48 = biological target: T3, USP48 (UniProt Q86UV5)
T3 sequence (whole entry): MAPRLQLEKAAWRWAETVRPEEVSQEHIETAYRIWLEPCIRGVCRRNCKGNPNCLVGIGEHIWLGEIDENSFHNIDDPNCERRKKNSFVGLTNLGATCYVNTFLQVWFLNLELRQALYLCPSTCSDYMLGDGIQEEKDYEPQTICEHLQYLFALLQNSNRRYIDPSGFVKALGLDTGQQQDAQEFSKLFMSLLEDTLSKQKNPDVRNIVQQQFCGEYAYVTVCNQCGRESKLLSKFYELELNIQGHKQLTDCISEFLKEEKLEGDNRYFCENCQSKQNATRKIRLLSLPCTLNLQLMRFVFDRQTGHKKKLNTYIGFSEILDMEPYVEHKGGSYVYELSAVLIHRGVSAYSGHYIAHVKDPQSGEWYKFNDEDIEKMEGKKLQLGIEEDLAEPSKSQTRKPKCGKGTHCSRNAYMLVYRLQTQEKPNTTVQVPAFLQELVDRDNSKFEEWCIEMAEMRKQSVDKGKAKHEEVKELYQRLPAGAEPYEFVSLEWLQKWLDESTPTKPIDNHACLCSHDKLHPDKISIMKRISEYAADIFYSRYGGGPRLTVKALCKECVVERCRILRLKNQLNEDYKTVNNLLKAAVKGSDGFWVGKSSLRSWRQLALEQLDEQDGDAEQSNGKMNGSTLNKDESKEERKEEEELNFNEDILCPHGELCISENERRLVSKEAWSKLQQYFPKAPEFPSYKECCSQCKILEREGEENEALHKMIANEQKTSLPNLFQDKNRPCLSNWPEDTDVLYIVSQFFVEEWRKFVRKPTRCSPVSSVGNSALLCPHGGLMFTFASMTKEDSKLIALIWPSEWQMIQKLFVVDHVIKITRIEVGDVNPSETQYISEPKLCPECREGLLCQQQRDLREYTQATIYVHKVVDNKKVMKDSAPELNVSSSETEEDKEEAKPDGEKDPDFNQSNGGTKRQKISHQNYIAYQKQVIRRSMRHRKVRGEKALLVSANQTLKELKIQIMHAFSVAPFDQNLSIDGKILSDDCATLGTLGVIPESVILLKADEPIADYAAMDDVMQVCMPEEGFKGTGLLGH
Procedure, shortened: as §1

USP5 = biological target: T4, USP5 (UniProt P45974)
T4 sequence (whole entry): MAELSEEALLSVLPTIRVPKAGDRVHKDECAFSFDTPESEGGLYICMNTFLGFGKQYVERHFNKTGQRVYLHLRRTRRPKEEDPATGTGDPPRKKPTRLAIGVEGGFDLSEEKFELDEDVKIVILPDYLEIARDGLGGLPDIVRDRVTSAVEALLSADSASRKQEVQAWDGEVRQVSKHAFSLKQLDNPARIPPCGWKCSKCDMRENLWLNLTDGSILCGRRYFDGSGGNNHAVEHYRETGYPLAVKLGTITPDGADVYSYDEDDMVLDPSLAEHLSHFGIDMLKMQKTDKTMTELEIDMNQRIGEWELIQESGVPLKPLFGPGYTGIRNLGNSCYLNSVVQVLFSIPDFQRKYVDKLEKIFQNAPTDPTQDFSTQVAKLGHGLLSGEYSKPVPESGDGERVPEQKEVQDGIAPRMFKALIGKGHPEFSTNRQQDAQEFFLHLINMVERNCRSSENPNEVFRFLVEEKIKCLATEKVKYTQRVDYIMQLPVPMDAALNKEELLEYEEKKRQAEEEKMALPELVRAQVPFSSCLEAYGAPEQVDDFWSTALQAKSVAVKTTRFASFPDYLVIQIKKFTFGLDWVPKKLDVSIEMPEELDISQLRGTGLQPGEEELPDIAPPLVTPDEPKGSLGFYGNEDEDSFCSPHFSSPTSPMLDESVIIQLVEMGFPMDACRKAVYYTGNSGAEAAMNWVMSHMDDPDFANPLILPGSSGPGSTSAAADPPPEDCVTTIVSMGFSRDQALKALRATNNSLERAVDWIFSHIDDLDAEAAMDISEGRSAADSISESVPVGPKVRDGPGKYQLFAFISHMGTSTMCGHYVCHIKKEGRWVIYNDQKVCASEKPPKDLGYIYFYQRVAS
Procedure, shortened: as §1

USP54 = USP54 (UniProt Q70EL1)
Procedure, shortened: as §1

USP7 = USP7 (UniProt Q93009)
Procedure, shortened: as §1

USP8 = biological target: T5, USP8 (UniProt P40818)
T5 sequence (whole entry): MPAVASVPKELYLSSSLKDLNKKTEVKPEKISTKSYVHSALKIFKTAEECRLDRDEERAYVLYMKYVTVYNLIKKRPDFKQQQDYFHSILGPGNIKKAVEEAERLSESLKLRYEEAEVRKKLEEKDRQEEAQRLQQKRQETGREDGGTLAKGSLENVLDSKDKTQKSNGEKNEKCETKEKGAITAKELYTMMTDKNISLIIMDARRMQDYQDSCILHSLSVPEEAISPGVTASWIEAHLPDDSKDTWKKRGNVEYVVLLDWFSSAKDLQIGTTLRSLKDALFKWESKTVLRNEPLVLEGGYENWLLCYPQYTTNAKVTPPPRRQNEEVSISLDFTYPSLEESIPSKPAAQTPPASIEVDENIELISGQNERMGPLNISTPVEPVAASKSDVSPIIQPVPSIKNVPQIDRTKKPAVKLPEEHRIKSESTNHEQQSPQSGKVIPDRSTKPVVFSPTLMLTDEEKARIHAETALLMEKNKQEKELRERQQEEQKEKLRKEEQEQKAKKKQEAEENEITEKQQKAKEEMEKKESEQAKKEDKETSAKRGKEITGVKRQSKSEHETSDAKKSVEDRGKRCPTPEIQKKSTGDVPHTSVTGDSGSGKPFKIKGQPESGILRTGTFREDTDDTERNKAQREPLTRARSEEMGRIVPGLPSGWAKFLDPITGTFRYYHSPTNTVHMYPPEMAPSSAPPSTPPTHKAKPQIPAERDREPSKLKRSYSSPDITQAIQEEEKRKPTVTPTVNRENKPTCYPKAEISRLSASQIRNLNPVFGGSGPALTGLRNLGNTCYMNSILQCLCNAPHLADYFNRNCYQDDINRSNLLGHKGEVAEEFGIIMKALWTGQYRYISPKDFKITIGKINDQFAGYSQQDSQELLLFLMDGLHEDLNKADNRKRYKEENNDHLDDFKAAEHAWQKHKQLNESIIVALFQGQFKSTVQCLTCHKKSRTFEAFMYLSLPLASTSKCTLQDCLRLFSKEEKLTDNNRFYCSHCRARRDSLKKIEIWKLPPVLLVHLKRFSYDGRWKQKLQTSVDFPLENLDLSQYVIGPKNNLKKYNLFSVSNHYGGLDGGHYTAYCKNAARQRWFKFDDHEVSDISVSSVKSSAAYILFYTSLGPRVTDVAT
Procedure, shortened: as §1

USP9X = USP9X (UniProt Q93008)
Procedure, shortened: as §1

UniProt O00487 = biological target: UniProt O00487
Procedure, shortened: as §1

Measured: log2 ratio of Biotin-Ahx-Ub-VS probe labelling

USP7, sequence (Q93009 whole entry, looked up): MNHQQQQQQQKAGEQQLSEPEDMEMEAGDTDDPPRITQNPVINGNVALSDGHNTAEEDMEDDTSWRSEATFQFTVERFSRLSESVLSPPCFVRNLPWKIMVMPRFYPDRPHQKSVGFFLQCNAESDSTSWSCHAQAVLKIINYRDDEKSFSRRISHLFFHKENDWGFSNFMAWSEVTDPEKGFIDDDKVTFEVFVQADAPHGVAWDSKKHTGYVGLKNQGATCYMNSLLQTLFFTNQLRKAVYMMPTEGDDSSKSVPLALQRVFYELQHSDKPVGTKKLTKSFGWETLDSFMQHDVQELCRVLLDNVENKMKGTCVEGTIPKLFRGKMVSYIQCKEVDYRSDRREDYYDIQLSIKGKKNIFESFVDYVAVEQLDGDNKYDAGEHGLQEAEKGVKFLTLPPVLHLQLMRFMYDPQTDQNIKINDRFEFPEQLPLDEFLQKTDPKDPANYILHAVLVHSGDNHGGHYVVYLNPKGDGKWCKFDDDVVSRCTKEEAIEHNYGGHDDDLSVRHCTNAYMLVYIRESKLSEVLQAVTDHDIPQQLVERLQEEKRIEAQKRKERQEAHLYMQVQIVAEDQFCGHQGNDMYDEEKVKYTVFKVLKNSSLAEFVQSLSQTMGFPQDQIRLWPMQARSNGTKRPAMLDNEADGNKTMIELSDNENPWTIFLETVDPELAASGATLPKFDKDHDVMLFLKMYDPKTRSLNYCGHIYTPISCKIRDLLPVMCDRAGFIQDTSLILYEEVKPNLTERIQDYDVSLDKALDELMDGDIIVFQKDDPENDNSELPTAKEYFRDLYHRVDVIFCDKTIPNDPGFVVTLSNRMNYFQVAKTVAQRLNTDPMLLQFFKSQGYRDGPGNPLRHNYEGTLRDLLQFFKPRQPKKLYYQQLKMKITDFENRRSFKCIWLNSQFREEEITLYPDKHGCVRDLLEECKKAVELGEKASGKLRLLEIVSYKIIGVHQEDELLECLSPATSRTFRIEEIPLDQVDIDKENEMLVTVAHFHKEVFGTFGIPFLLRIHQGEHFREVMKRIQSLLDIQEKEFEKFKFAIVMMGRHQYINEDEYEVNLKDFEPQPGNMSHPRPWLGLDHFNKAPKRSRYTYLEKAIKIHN
USP46, sequence (P62068 whole entry): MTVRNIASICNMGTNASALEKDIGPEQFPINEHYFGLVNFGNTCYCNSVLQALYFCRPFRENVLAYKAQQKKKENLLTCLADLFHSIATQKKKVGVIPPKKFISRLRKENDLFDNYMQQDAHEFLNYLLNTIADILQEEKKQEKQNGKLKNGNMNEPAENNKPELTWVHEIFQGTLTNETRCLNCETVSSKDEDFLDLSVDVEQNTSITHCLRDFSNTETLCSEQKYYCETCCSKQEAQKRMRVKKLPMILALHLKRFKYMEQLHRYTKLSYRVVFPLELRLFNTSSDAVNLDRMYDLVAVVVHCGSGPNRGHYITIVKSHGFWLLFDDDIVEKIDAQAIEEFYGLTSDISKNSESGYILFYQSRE
USP54, sequence (Q70EL1 whole entry): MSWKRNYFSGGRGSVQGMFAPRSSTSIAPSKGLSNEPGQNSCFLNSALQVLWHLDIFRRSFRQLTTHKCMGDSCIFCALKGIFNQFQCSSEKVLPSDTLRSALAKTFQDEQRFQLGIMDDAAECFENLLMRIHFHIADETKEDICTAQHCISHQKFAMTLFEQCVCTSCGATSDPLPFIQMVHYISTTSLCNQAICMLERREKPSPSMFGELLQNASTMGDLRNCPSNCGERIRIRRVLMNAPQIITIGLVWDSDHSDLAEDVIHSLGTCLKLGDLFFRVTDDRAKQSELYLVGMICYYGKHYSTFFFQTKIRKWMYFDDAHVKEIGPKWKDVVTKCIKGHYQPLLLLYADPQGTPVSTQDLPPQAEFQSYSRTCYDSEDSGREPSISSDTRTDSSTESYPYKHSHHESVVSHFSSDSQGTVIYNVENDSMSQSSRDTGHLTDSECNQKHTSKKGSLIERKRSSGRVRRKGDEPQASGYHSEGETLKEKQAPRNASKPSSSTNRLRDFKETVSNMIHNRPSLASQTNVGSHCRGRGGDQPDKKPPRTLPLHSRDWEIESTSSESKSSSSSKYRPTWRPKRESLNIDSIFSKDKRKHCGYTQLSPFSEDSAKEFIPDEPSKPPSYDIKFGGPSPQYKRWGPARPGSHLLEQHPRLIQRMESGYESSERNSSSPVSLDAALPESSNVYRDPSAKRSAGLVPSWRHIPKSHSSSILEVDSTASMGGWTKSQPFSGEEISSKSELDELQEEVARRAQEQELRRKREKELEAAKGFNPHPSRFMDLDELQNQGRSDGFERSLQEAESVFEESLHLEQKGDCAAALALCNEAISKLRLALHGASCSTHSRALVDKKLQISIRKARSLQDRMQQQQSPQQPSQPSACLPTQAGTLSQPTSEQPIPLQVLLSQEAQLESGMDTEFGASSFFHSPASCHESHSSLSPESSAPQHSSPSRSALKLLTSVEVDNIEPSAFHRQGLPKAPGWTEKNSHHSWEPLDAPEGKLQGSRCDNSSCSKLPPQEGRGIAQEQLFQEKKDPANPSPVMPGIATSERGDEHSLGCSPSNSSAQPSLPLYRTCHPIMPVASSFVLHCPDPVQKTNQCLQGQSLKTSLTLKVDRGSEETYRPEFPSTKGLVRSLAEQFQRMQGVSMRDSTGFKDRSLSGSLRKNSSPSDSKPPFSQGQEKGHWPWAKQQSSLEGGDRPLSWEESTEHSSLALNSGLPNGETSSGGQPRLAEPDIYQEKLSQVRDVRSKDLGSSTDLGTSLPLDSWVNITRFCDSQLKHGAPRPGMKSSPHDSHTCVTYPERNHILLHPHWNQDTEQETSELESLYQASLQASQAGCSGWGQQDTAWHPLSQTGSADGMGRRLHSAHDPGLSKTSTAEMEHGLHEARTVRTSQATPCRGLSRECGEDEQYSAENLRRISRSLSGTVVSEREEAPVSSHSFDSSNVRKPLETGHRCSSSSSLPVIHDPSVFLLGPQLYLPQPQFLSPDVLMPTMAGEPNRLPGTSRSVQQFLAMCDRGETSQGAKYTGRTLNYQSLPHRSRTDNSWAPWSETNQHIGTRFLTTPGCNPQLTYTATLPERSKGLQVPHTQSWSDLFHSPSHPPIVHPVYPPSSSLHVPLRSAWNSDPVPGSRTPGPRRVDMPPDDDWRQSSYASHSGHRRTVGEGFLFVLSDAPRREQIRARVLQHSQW
UniProt O00487, sequence (O00487 whole entry): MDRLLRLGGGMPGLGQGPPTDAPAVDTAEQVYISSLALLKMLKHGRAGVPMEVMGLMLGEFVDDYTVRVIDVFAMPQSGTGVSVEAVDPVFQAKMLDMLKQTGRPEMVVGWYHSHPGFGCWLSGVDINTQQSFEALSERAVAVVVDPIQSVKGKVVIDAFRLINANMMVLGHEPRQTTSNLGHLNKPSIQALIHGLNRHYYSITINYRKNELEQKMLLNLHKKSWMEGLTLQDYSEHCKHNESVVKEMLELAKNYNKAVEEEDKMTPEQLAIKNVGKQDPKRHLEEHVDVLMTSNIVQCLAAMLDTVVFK

O=C(CCl)NCc1ccc(N2CCOCC2)c(F)c1
inactive: USP42 0.396 | USP46 0.00295 | USP47 0.00631 | USP48 0.132 | USP5 0.372 | USP54 0.657 | USP7 -0.046 | USP8 0.129 | USP9X -0.078 | UniProt O00487 0.0665
